Here are results for nine molecules from PubChem BioAssay (NCATS).

Each structure is given as a SMILES string. Where “and” joins values, the source holds several entries; their conditions need not be identical. Equal values may be shown once. Records with an inconclusive call do not appear. Unmarked numbers belong to inactive results. Calls of active or inactive are those of the source. Calls follow the shape of the dose curve; as a rule, active = well fitted inhibition curve with a large enough effect; inconclusive = small, poorly fitted or top-dose-only effect; inactive = flat fitted curve, though single readings scatter.

A short description of assay [1]: Drug repurposing screens with cells derived from glioblastoma tumor samples (AID 1345199). Also: nearly all actives have a fitted effect of over 40% in size. The conditions noted are these: GBM patient neurospheres viability, ATP luminescence, 48 h. In short, it runs like this:
(§1)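 Four patient lines of CD133+ GBM neurospheres were screened at several concentrations; hits were retested in those lines plus three slower-growing GBM lines, using 48-hour treatment and ATP-based viability.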

For another assay, the system named is astro (control astrocytes). The assay is described as above. As to conditions: viability, ATP luminescence, 48 h; series mostly up to 45.9 µM. In short, it runs like this:
as §1

Setting [2] is: at 45.9 µM (top of the series), tumour line B.
Setting [3] is: at 45.9 µM (top of the series), tumour line D.
Setting [4] is: at 46 µM (top of the series), tumour line A.
[5] abbreviates: at 46.1 µM (top of the series), tumour line C.
% is scaled to controls: 0 for no effect and ±100 for the full control effect; potency is read from the fitted curve at half-maximal effect.

Take `CC(C(=O)O)c1ccc(/C=C2\CCCCC2=O)cc1` (centres undefined): the activity, negative = cell killing in assay [1] (setting [2]) was -2.39%; in assay [1] (setting [3]), -17%; in assay [1] (setting [4]), -27.9%; in assay [1] (setting [5]), 3.8%. Further, in the assay with astro, the Potency result was “inactive”.
As for `CN1CCCN=C1/C=C/c1cccs1`, the activity, negative = cell killing in assay [1] (setting [2]) was -1.18%; in assay [1] (setting [3]), -9.69%; in assay [1] (setting [4]) it was -29.5%; in assay [1] (setting [5]), 6.9%. Besides, in the assay on astro, the Potency entry is “inactive”.
Take `CC(=O)Nc1ccn(C2COC(COC(=O)c3ccccc3)O2)c(=O)n1` (centres undefined): the activity, negative = cell killing in assay [1] (setting [2]) was -21.5%; in assay [1] (setting [5]), -14.9%.
With `OC(CCCN1CCCCC1)(c1ccccc1)c1ccccc1`, the activity, negative = cell killing in assay [1] (setting [2]) is 9.15%; in assay [1] (setting [3]), -27.2%; in assay [1] (setting [5]), -3.12%. Further, the Potency in assay [1] (tumour line A) is 11.2 µM (active). In addition, the Potency result with astro was “inactive”.
Consider `CC(C)(C)C(=O)OCOC(=O)C1N2C(=O)CC2S(=O)(=O)C1(C)C` (centres undefined), for which the activity, negative = cell killing in assay [1] (setting [2]) is -8.27%; in assay [1] (setting [3]) it was -8.54%; in assay [1] (setting [4]) it was -19.2%; in assay [1] (setting [5]) it was -11.5%. The Potency result in the assay on astro was “inactive”.
For `CO[C@@]1(NC(=O)CSC[C@@H](N)C(=O)O)C(=O)N2C(C(=O)O)=C(CSc3nnnn3C)CS[C@@H]21`, in that order: -3.3%, -19.7%, -20.1%, -4.96% and “inactive”.
With `O=C1OC2(c3ccccc31)c1cc(I)c(O)c(I)c1Oc1c2cc(I)c(O)c1I`, the activity, negative = cell killing in assay [1] (setting [2]) is -23.6%. Moreover, the Potency in assay [1] (tumour line A) is 11.2 µM (active).
As for `CCO[C@H](Cc1ccc(OCCc2ccc(OS(C)(=O)=O)cc2)cc1)C(=O)O`, the activity, negative = cell killing in assay [1] (setting [2]) is -8.78%; in assay [1] (setting [3]), -11.2%; in assay [1] (setting [5]), -26%. Further, the Potency in assay [1] (tumour line A) is 14.1 µM (active). For the same molecule, in the assay on astro, the Potency entry was “inactive”.
With `Cc1ccc(O)cc1`, the activity, negative = cell killing in assay [1] (setting [2]) is -22.9% and -5.16%; in assay [1] (setting [3]), -8.77% and -8.54%; in assay [1] (setting [4]) it was -10.9%; in assay [1] (setting [5]), 8.95% and -5.08%. Moreover, the Potency result in the assay with astro is “inactive”.
